High-throughput results: PubChem BioAssay, several laboratories
Ba/F3 V617F tox – lowers viability of Ba/F3 cells expressing EpoR and JAK2V617F; ATP luminescence; inhibition, % at 5.6 µM; 1.1% of 220,000 active;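 active = inhibition above the campaign mean plus 3 SD over all tested compounds, cut at about 24% in these data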;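 also: cytokine-independent growth of Ba/F3 cells driven by EpoR plus mutant JAK2; 0% = DMSO-treated cells and 100% = JAK inhibitor I control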
APP 5UTR inh – APP translation inhibition. 0.82% of 190,000 active. SH-SY5Y APP 5'UTR-luciferase reporter, luminescence. inhibition, % at 2 µM. AID 1285;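 active = inhibition above a set limit, derived from the sample mean plus 3 SD, cut at about 45% in these data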
IEC-6 tox – IEC-6 cytotoxicity, counter-screen for KLF5 inhibitors; luminescence viability; inhibition, % at 5 µM; 0.78% of 290,000 active; in the data active = inhibition above about 22%;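 also: 0% = plate median of test compound wells and 100% = cytotoxic reference compound wells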
aSyn UTR inh – MLPCN primary screen, SNCA 5' untranslated region; alpha-synuclein 5'UTR reporter, inhibitor activity; 0.82% of 300,000 active; inhibition, % (tested at 7.5 µM); in the data active = inhibition above about 60%;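 also: H4 neuroglioblastoma cells stably carrying SNCA 5'UTR luciferase fusion; 0% = DMSO wells and 100% = positive control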
BaF3 tox – parental Ba/F3 viability inhibition as JAK2V617F counter-screen | CellTiter-Glo ATP luminescence | inhibition, % at 5.6 µM | 1.1% of 220,000 active | AID 1486;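 active = inhibition above a per-campaign cutoff, the mean inhibition of all tested compounds plus 3 SD, cut at about 27% in these data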;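 also: 0% = DMSO wells and 100% = JAK Inhibitor I control wells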
KLF5 inhibitor – inhibitors of KLF5 expression; DLD-1 KLF5 promoter-luciferase reporter, luminescence; inhibition, % at 5 µM; 0.23% of 290,000 active; AID 1700;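 active = inhibition above a per-plate limit of that plate's mean compound inhibition plus 3 SD, cut at about 60% in these data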;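 also: 0% = DMSO wells and 100% = LY294002 at 200 µM; higher means less KLF5 promoter-driven luciferase light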
Numbers without * were called inactive. A selection: hits, their analogues and other compounds. The true share with any hit is near 2.1%.

N#Cc1ccccc1COc1ccc(/C=C/C(=O)O)cc1 was read as Ba/F3 V617F tox 7.5, APP 5UTR inh 59.5*, IEC-6 tox -0.3, aSyn UTR inh 71.0*, BaF3 tox 5.3 and KLF5 inhibitor -1.8.
For COc1cccc2c1C(=O)c1c(O)c3c(c(O)c1C2=O)C[C@@](O)(C(=O)CO)C[C@@H]3O[C@H]1C[C@H](N)[C@@H](O)[C@H](C)O1 the results were aSyn UTR inh 109.3*.
Screening Cc1ccc(NC(=S)N=Nc2c(O)n(C)c3ccc(S(=O)(=O)N4CCOCC4)cc23)cc1 returned Ba/F3 V617F tox 2.1, APP 5UTR inh 68.9*, IEC-6 tox 4.6, aSyn UTR inh 75.5*, BaF3 tox 7.5 and KLF5 inhibitor 6.6.
For Cc1cccc(C)c1NC(=O)C(C)Sc1n[nH]c(-c2ccncc2)n1 (stereo unspecified) the results were IEC-6 tox -6.0, aSyn UTR inh 20.3 and KLF5 inhibitor -7.5.
For C=CCc1cc(Cl)ccc1OCCOCCNCCOC the results were Ba/F3 V617F tox -0.8, APP 5UTR inh 5.5, IEC-6 tox 1.2, aSyn UTR inh 20.3, BaF3 tox 9.2 and KLF5 inhibitor -20.2.
For Brc1ccc(C=Nc2ccc(Nc3ccccc3)cc2)s1 the results were Ba/F3 V617F tox 2.2, APP 5UTR inh 45.2*, IEC-6 tox 7.3, aSyn UTR inh 12.8, BaF3 tox 8.2 and KLF5 inhibitor 3.6.
For Cc1nn(C)c2ncc(C(=O)c3cc(F)ccc3O)cc12 the results were Ba/F3 V617F tox -2.3, APP 5UTR inh 51.7*, IEC-6 tox -4.7, aSyn UTR inh 15.4, BaF3 tox 2.8 and KLF5 inhibitor -26.9.
For COc1ccc(-n2nnnc2SCC(=O)N2CCN(C(=O)c3ccco3)CC2)cc1OC the results were Ba/F3 V617F tox -1.3, APP 5UTR inh 6.4, IEC-6 tox -5.9, aSyn UTR inh 16.0, BaF3 tox 4.9 and KLF5 inhibitor -3.8.
Screening Cc1ccc(C2=NS(=O)(=O)N(C)C(C(=O)N3CCOCC3)=C2)cc1 returned IEC-6 tox 3.5, aSyn UTR inh -22.7 and KLF5 inhibitor -20.0.
`Cc1ccc2nc(C)c(C(=O)NN=C3CCN(C)CC3)n2c1` gave Ba/F3 V617F tox 8.7, APP 5UTR inh 68.1*, IEC-6 tox 19.4, aSyn UTR inh 24.1, BaF3 tox 6.7 and KLF5 inhibitor 38.0.
Screening O=C(C1CCCO1)N1CCN(C(=S)Nc2ccc(F)c(Cl)c2)CC1 (stereo unspecified) returned Ba/F3 V617F tox 27.6*, APP 5UTR inh 4.7, IEC-6 tox 2.6, aSyn UTR inh -14.7, BaF3 tox 27.3* and KLF5 inhibitor -24.4.
`O=C(CCN1C(=O)/C(=C/c2ccc3c(c2)OCO3)SC1=S)Nc1ccc(C(=O)O)cc1` gave IEC-6 tox -5.4, aSyn UTR inh -6.8 and KLF5 inhibitor -5.4.
Screening O=C(CCl)N(C1CCCC1)C1CCS(=O)(=O)C1 (stereo unspecified) returned IEC-6 tox -0.2, aSyn UTR inh -49.3 and KLF5 inhibitor -36.0.
CCc1nn(C(CC)C(=O)NCc2cccc(OC)c2)c(=O)c2cc3occc3n12 (stereo unspecified) was read as IEC-6 tox -3.2, aSyn UTR inh 5.1 and KLF5 inhibitor -24.1.
Screening CN(C)CCCN(Cc1ccccc1)C(=S)Nc1ccc(F)c(Cl)c1 returned Ba/F3 V617F tox 33.5*, APP 5UTR inh -11.9, IEC-6 tox -2.4, aSyn UTR inh -21.2, BaF3 tox 29.2* and KLF5 inhibitor -32.1.
For Cc1cccc2cc(C#N)c(SCC(=O)NNC(=O)Cc3ccccc3)nc12 the results were Ba/F3 V617F tox 0.5, APP 5UTR inh 1.6, IEC-6 tox 3.1, aSyn UTR inh 9.4, BaF3 tox 4.0 and KLF5 inhibitor -38.0.
CCOCCOC(=O)c1[nH]c2c(c1C)C(=O)CC(c1cccs1)C2 (stereo unspecified) was read as Ba/F3 V617F tox 80.5*, APP 5UTR inh 92.9*, IEC-6 tox 87.1*, aSyn UTR inh 84.6*, BaF3 tox 79.5* and KLF5 inhibitor 76.8*.
COc1ccccc1NC(=O)/C(C#N)=C/C=C/c1ccco1 was read as Ba/F3 V617F tox 0.5, APP 5UTR inh 87.6*, IEC-6 tox 3.1, aSyn UTR inh -6.3, BaF3 tox 4.0 and KLF5 inhibitor 12.7.
O=C(NCc1ccccc1)c1ccc(S(=O)(=O)N2CCCC2)cc1 was read as Ba/F3 V617F tox -3.3, APP 5UTR inh 50.9*, IEC-6 tox 4.5, aSyn UTR inh 28.5, BaF3 tox -0.5 and KLF5 inhibitor 2.5.
O=C(Nc1ccc(Cl)cc1)Nc1ccccc1NS(=O)(=O)c1cccs1 was read as Ba/F3 V617F tox 1.9, APP 5UTR inh -9.3, IEC-6 tox -4.1, aSyn UTR inh -4.5, BaF3 tox 62.2* and KLF5 inhibitor -20.5.
`CCC1CCCCN1CCCNC(=O)c1ccc(N2CCOCC2)c(NS(=O)(=O)c2ccc(OC)cc2)c1` (stereo unspecified) gave Ba/F3 V617F tox -7.6, APP 5UTR inh -0.5, IEC-6 tox -1.5, aSyn UTR inh -4.0, BaF3 tox 51.6* and KLF5 inhibitor -15.2.
CCOC(=O)c1ccc2c(c1)[n+](CC)c(C)n2-c1ccccc1 was read as Ba/F3 V617F tox 38.3*, APP 5UTR inh 16.9, IEC-6 tox -5.5, aSyn UTR inh -4.3, BaF3 tox 75.8* and KLF5 inhibitor -16.9.
Screening O=C(CCN1C(=O)COc2ccccc21)N1CCN(c2ccccn2)CC1 returned Ba/F3 V617F tox 3.0, APP 5UTR inh 17.5, IEC-6 tox -1.0, aSyn UTR inh -16.8, BaF3 tox 88.0* and KLF5 inhibitor -11.1.
Screening COc1ccc(CCN(C)c2ncnc3sccc23)cc1OC returned Ba/F3 V617F tox 4.7, APP 5UTR inh 1.9, IEC-6 tox -0.8, aSyn UTR inh 11.5, BaF3 tox 0.6 and KLF5 inhibitor -13.7.
COc1ccc(-c2c[n+]3c(n2-c2ccccc2)SCC3)cc1 was read as Ba/F3 V617F tox 73.1*, IEC-6 tox 1.9, aSyn UTR inh 9.8, BaF3 tox 61.2* and KLF5 inhibitor -13.1.
O=c1cccc2c1c1cc[nH]c3ccc(=O)n2c31 was read as aSyn UTR inh 78.9*.
O=C(N/N=C/c1cccs1)c1cc(C2CC2)nc2ccccc12 was read as Ba/F3 V617F tox 1.9, APP 5UTR inh 15.0, IEC-6 tox 4.9, aSyn UTR inh 1.9, BaF3 tox 7.8 and KLF5 inhibitor 21.5.
Screening Cc1cc(C(=O)Nc2nc3ccc(Cl)cc3s2)nn1C returned Ba/F3 V617F tox -4.1, IEC-6 tox -5.3, aSyn UTR inh -128.0, BaF3 tox 0.5 and KLF5 inhibitor -148.0.
For COc1ccc(COC(=O)N/N=C(\C)CC(=O)Nc2ccc(Cl)cn2)cc1 the results were Ba/F3 V617F tox -3.5, IEC-6 tox -3.4, aSyn UTR inh -0.3, BaF3 tox -2.8 and KLF5 inhibitor -24.1.
